Shown are actives, neighbours in structure and some others; about 27% of the full set was active somewhere.
CYP2C19 inhib: blockers of cytochrome P450 2C19 activity – biochemical, luminescence, ADME assay, primary screen. CYP2C19 Supersomes, luciferin-H EGE luminescence, 30 min. inhibition, % at 5 µM. 96,000 compounds, 21% hits. P33261;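 active means CYP2C19 inhibition above a set limit at 5 µM in the primary screen, cut at about 50% in these data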;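 further: plate controls were negative control wells for no effect and 2.5 mM tranylcypromine positive control for full effect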
CYP2C19 activ: human CYP2C19 activators, primary screen, biochemical, luminescence. recombinant CYP2C19, luciferin-H EGE luminescence; stronger effect = higher value; 0 = fully inhibited enzyme, 1 = untreated enzyme. 96,000 tested, under 10 active. Cytochrome P450 2C19 (Homo sapiens), P33261. activation factor at 5 µM;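 active means activation factor of at least 2 at 5 µM in the primary screen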;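 further: 0 = wells with 2.5 mM tranylcypromine and 1 = vehicle-only wells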
CYP2C9 activ: human CYP2C9 activators, primary screen, biochemical, luminescence; Cytochrome P450 2C9 (Homo sapiens), P11712; recombinant CYP2C9, luciferin-H conversion; stronger effect = higher value; factor 1 = untreated enzyme, 0 = blocked; activation factor at 5 µM; 96,000 compounds, 1.4% hits; AID 1024, 2008;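 active means activation factor of 2 or more for CYP2C9 at a 5 µM dose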;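 further: 0 = sulfaphenazole-blocked wells and 1 = vehicle-only wells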
Target sequence (P11712 whole entry, looked up): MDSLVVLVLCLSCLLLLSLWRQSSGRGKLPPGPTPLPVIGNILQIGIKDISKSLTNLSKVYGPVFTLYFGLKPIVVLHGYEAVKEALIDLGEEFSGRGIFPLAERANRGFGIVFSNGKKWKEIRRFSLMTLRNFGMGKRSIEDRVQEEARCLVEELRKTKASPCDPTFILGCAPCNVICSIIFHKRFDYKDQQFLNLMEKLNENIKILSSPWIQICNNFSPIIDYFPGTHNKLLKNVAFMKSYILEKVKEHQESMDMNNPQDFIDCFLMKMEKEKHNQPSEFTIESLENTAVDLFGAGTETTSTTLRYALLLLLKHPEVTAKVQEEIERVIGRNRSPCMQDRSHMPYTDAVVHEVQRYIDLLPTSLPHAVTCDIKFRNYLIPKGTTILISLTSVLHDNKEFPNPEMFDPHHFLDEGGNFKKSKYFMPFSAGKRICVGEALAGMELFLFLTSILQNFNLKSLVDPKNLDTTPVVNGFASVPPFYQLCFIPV
Cav3 T inh: Cav3.2 calcium influx blockers – cell-based, Fluo-4 calcium fluorescence, FDSS, MLSMR library, primary screen; Voltage-dependent T-type calcium channel subunit alpha-1H (Homo sapiens), O95180; Cav3.2-expressing cells; stronger effect = lower value; B-score at 10 µM; 100,000 compounds, 4% hits;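 active means single-dose well whose peak fluorescence ratio is a statistical outlier from its plate by either plate-standardised score or position-corrected B-score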
CYP2C9 inh: blockers of cytochrome P450 2C9 activity – biochemical, luminescence, ADME assay, primary screen; P11712; CYP2C9 Supersomes, luciferin-H conversion; inhibition, % at 5 µM; 96,000 compounds, 20% hits; AID 777, 2007;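 active means blocking of liver enzyme CYP2C9 beyond about 50% at 5 µM, limit read from the data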
* marks the source's active call; other numbers are inactive results; / = no result shown.

SMILES	CYP2C19 inhib	CYP2C19 activ	CYP2C9 activ	Cav3 T inh	CYP2C9 inh
O=C(Cc1cccs1)N(c1ccc(Cl)cc1)C1C=CS(=O)(=O)C1 (stereo not drawn)	26	0.7	0.8	-0.24	24
CS/C(=N\S(=O)(=O)c1ccc(Cl)cc1)c1ccccc1	96*	0	0.1	-2.1	89*
COc1ccc(Br)cc1CNC(=O)CCN1C(=O)COc2ccccc21	81*	0.2	1.1	0.15	-8
CC(=O)Nc1ccc(S(=O)(=O)NCc2cn3c(C)csc3n2)cc1	/	/	/	0.48	/
COc1ccc(NC(=S)N(CCc2nc3cc(C)c(C)cc3[nH]2)Cc2cccnc2)cc1	24	0.8	0.6	-2.9	45
CC(NC(=O)Cn1nnc(-c2ccncc2)n1)c1ccccc1 (stereo not drawn)	/	/	/	1	/
O=C(Nc1ccc(Oc2cccnc2)cc1)c1ccccc1F	93*	0.1	0	-0.034	97*
CCC(=O)N1CCN(c2c(Cl)cccc2[N+](=O)[O-])CC1	21	0.8	0.8	0.075	18
CSC(=NNC(=O)c1ccc(O)cc1)SC	10	0.9	0.9	-0.06	10
C=C1/C(=C\C=C2/CCC[C@]3(C)[C@@H]([C@H](C)/C=C/[C@@H](O)C4CC4)CC[C@@H]23)C[C@@H](O)C[C@@H]1O	/	/	/	-0.18	/
O=C(Nc1cccc(-c2nc3ncccc3o2)c1)c1cc2ccccc2o1	26	0.7	0.1	-1.5	89*
Cc1cccc(C(=O)Nc2nc(C)c(C(=O)Nc3ccc4c(c3)CCC4)s2)c1	24	0.8	0.4	-2.9	58*
COc1cccc(-n2nc(C(=O)Nc3ccc4c(c3)OCO4)c3ccccc3c2=O)c1	42	0.6	0.1	0.23	90*
O=C(NCc1ccncc1)c1cccc(Cn2cc(Br)cn2)c1	88*	0.1	0.1	0.38	90*
CC(=O)Nc1ccc(S(=O)(=O)N2CCN(C(=O)CCC3CCCC3)CC2)cc1	-3	1	0.9	1.1	12
O=C1c2cc(CO)cc(O)c2C(=O)c2c(O[C@@H]3OC(CO)[C@@H](O)[C@@H](O)[C@@H]3O)cccc21 (stereo partly drawn)	/	/	/	1.7	/
CC(SCCc1ccccn1)C(=O)O (stereo not drawn)	16	0.8	1.1	1	-7
Cc1ccsc1C(C(=O)NC1CCCCC1)N(C(=O)c1csnn1)C1CC1 (stereo not drawn)	64*	0.4	0.9	0.25	12
COC(=O)n1ccc(C(=O)Nc2ccccc2F)n1	4	1	0.9	0.58	7
COc1cc(N2CCCC2)c(OC)cc1/C=C(/C#N)c1cccc(F)c1	34	0.7	0.8	-3	22
Cc1ccc(-c2csc3ncnc(SCC(=O)NCc4ccc5c(c4)OCO5)c23)cc1	22	0.8	0.4	-2.4	57*
Cc1cc(S(=O)(=O)Nc2nc(CN3CCOCC3)nc3sc4c(c23)CCCC4)ccc1F	60*	0.4	0.1	/	88*
CC1(C)N=C(SCC(=O)Nc2ccc(Cl)cc2)C(c2ccccc2)=N1	77*	0.2	0.3	-5.2*	68*
CCOC(=O)N1CCC(c2nc3ccccc3[nH]2)CC1	5	1	0.8	0.0069	21
COc1ccc(C2/C=C\CN(C(=O)NC(C)C)CC(=O)N2Cc2ccc(F)cc2)cc1 (stereo not drawn)	/	/	/	0.72	/
SMILES	CYP2C19 inhib	CYP2C19 activ	CYP2C9 activ	Cav3 T inh	CYP2C9 inh
O=C(CSc1nc(N2CCCCC2)nc(N2CCCCC2)n1)c1ccccc1	47	0.5	0.2	-4.2*	79*
O=C(Nc1ccc(N2CCCCC2)c(Cl)c1)c1ccc2c(c1)OCCO2	30	0.7	0.3	-1.4	68*
COc1cc(OC)cc(C(=O)N[C@H](C(=O)OCC(=O)c2ccc3c(c2)NC(=O)CO3)C(C)C)c1	29	0.7	0.7	-0.041	26
Cc1ccc(S(=O)(=O)N(C)CCCC(=O)Nc2ccncc2)cc1	99*	0	0	/	96*
CCCCC(=O)Nc1cccc2c1C(=O)N(c1ccccc1)C2=O	51*	0.5	0.3	-0.82	67*
COc1ccc(S(=O)(=O)Cc2ccc(C(=O)N3CCN(c4cccc(C)c4C)CC3)o2)cc1	56*	0.4	0.2	-2	76*

Assay outcomes deposited in PubChem BioAssay by several laboratories.
